About 79,000 compounds went through this panel and 15% of them were active in at least one assay; those are over-represented in the sample as a whole. Unmarked numbers belong to inactive results. The source made the active and inactive calls. No stated cut-off is given here; in the data, active means growth inhibition above about 70%; inactive means the rest.
Legend:
[1] = NCI Yeast Anticancer Drug Screen. Data for the rad50 strain (AID 155);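 further: 0% = growth of vehicle-only cultures of the same strain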; conditions: S. cerevisiae rad50 strain growth inhibition; at 50.0 µM; hits give high values
Method in brief: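 Cells are treated with compound, grown, and their growth is then scored against vehicle-only cultures of the same repair-deficient yeast strain.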

[2] = NCI Yeast Anticancer Drug Screen. Data for the mec2-1 strain (AID 157); conditions: S. cerevisiae mec2-1 strain, at 50.0 µM, hits give high values
Method in brief: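 Growth inhibition is read against vehicle-treated controls after compound exposure of the mec2-1 yeast strain, which is defective in DNA damage repair or cell cycle control.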

[3] = NCI Yeast Anticancer Drug Screen. Data for the sgs1 mgt1 strain (AID 161);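 further: 0% = growth of cultures given vehicle only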; conditions: S. cerevisiae sgs1 mgt1 strain, at 50.0 µM, hits give high values
Method in brief: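 This yeast growth screen uses a strain with defined DNA-repair lesions; compound-treated growth is compared with vehicle-treated growth.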

[4] = NCI Yeast Anticancer Drug Screen. Data for the cln2 rad14 strain (AID 165);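 further: 0% = growth equal to vehicle treated cultures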; conditions: S. cerevisiae cln2 rad14 strain, at 50.0 µM, hits give high values
Method in brief: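 Growth inhibition, relative to vehicle-treated controls, is the read-out. The test organism is a yeast strain with defined genetic alterations, cln2 rad14.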

[5] = NCI Yeast Anticancer Drug Screen. Data for the bub3 strain (AID 167); conditions: S. cerevisiae bub3 mutant strain, at 50.0 µM, hits give high values
Method in brief: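 Part of a panel of yeast mutants defective in DNA damage repair or cell cycle regulation. Each strain is grown with compound, and inhibition is calculated relative to solvent-treated cultures.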

[6] = NCI Yeast Anticancer Drug Screen. Data for the mlh1 rad18 strain (AID 175); conditions: S. cerevisiae mlh1 rad18 strain growth inhibition; at 50.0 µM; hits give high values
Method in brief: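 Cells of a genetically altered yeast strain, deficient in DNA damage repair, were treated with compound. Their growth was then compared with that of vehicle-treated cultures to give inhibition.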

Row | Compound | growth inhibition [1] | growth inhibition [2] | growth inhibition [3] | growth inhibition [4] | growth inhibition [5] | growth inhibition [6]
1 | CCC(C#N)(C(=O)OC)/C(C)=C/C(C)C (stereo unspecified) | 7.95% | -13.2% | -3.45% | -7.25% | -26.9% | -25.1%
2 | CCC1(CN(C)C)CC/C(=C\c2ccc(OC)cc2)C1=O (stereo unspecified) | 8.8% | 4.1% | -9.2% | -6.1% | -5.8% | 27.3%
3 | CN(C)C1=NC(NC2CCCCC2)(N(C)C)OC(N(C)C)=N1 (stereo unspecified) | 1% | -0.9% | 3.2% | 20.2% | 1.9% | 10.8%
4 | Cc1nc(N)c2nc(SC(C)C)c(N)nc2n1 | 2.85% | -6.55% | 0.45% | -31.2% | -20.9% | 17.2%
5 | NC(=O)CCC(N)=O | 22.6% | 5.75% | 5.25% | -5.4% | 17.1% | 1.45%
6 | CCCCCC(=O)NCCCOC | -20% | 10.8% | -0.35% | -46.4% | -13.7% | -8.9%
7 | [O-]c1on[n+]2c1c(Nc1ccc(Cl)cc1)nc1ccccc12 | -31.1% | -28% | -22.3% | -21.2% | -36.5% | -39.5%
8 | CN(C)c1nc(N/N=C\C(O)C(O)C(O)C(O)CO)nc(N(C)C)n1 (stereo unspecified) | -1.55% | 2.45% | -7.1% | 1.15% | 32.1% | 9%
9 | CC1(C)OC2C(COC(=O)c3ccc([N+](=O)[O-])cc3)OC(NC(=O)N(CCCl)N=O)C2O1 (stereo unspecified) | -34.4% | -21.2% | -20.9% | -11.2% | -36.5% | 81.5% (active)
10 | N#CC(C#N)=CNC(=S)c1ccncc1 | -21.1% | -33.6% | -19.6% | 6.7% | -4.85% | -24.2%
11 | C1CCN(CCC2CCCCN2)CC1 (stereo unspecified) | -23.4% | -32.4% | -41.6% | -33.2% | -37.8% | -28%
12 | COc1ccc(Cc2ccccc2)cc1 | -2% | -13.2% | 17.4% | 7.8% | -4.55% | 6.65%
13 | O=C(O)CCSc1nc2c(=O)[nH][nH]c(=O)c2n1Cc1ccccc1 | 7.2% | -13.2% | 7.05% | -53.1% | -0.75% | 9.7%
14 | Cc1cnc2cc(Cl)ccc2c1SCC(=O)O | 3.6% | -39.7% | -42.9% | -24.4% | -36.6% | 1.05%
15 | COc1ccc(CNc2ncccn2)cc1 | 14.1% | -23.7% | 0.7% | 9.5% | -12% | 13.5%
16 | CC1(C)C2C/C(=N/O)C(=O)C1C2 (stereo unspecified) | -4.5% | 4.05% | 8.8% | 14.6% | -16.9% | -20.2%
17 | COc1ccc2c(c1)OC[C@@H]1c3cc(O)c(OCc4ccccc4)cc3O[C@]21C | 9.9% | 40.8% | 10.3% | 53.5% | 21.7% | -26%
18 | O=C(/C=C/CC(O)(c1ccccc1)c1ccccc1)Nc1ccccc1Cl | -15.2% | -25.9% | -4.85% | 2.5% | 10.1% | -10.2%
19 | Cc1ccc(CNC(=S)NC2CCCCC2)cc1C | 87.6% (active) | 96% (active) | 94.2% (active) | 83.5% (active) | 90% (active) | 96.3% (active)
20 | N#Cc1sc2c(c1O)c(=O)n(-c1ccccc1)c(=S)n2-c1ccccc1 | -40.9% | -36.9% | -37.3% | -23.1% | -54.9% | -47.8%
21 | C=C1C(=O)OC2C1C(OC(=O)/C(=C/C)COC(C)=O)CC1(CO1)C1C(OC(=O)/C(=C/C)CO)C=C(C)C21 (stereo unspecified) | -20.6% | -19% | -21.1% | 1.55% | -41.1% | -8.05%

Row | Compound | growth inhibition [1] | growth inhibition [2] | growth inhibition [3] | growth inhibition [4] | growth inhibition [5] | growth inhibition [6]
22 | CCOC(=O)c1cn2c(nc1=O)N[C@H]1CCCC[C@@H]12 | 37.8% | 11.1% | 0.4% | -2.45% | 8.4% | -1%
23 | CCC1C(C)(C)c2cc(C)c(C(C)=O)cc2C1(C)C (stereo unspecified) | -8.1% | -8.75% | 7.15% | -49.5% | 25.6% | -3.75%
24 | COc1cc(C2c3cc4c(cc3OC(NNC(N)=O)C2C)OCO4)cc(OC)c1OC (stereo unspecified) | -4.1% | 6.4% | 6.7% | -19.6% | 11.5% | 10.4%
25 | CCOC(=O)C(=CN(C)c1ccc(C)cc1)C(=O)OCC | 20.4% | 2.65% | 8.2% | 9.7% | 25.6% | 8.9%
26 | NC(=O)N1CCCCC1 | 7.2% | -6.6% | 24.4% | 7.2% | 13.9% | 4.65%
27 | COc1ccc(C(NCCn2cnc3c2c(=O)n(C)c(=O)n3C)c2ccccc2)cc1 (stereo unspecified) | 19.4% | 4.05% | 11.2% | -33.6% | -4.5% | 18.8%
28 | COC1=CC(=O)O/C1=C(\OC)C1OC1c1ccccc1 (stereo unspecified) | -4% | -7.25% | 2.9% | -1.35% | -6.5% | -24.9%
29 | Cc1cc(OC(=O)c2c(C)cc(OC(=O)c3c(C)cc(O)cc3O)cc2O)cc(O)c1C(=O)O | -7.15% | -44.7% | -19.4% | -3.55% | -27.4% | -2.15%
30 | NC(=O)Nc1ccccc1 | 11.4% | -8.6% | -7.55% | -34.5% | -5.2% | 14.2%
31 | CCN(CC)/[N+]([O-])=N/OCC(C)O (stereo unspecified) | 18.4% | -3.45% | -3.85% | 8.35% | 0.55% | -12.5%
32 | CCOC(C)C(=O)C=O (stereo unspecified) | -17.9% | -13.6% | -17.2% | -4.55% | -13.4% | -8.4%
33 | O=C(Nc1ccc(Cl)cc1)NS(=O)(=O)c1coc2cc(F)ccc2c1=O | 7% | -11.2% | -23.6% | 31.6% | 16.4% | 11.4%
34 | O=C1Nc2cc(F)ccc2C1=O | 15.5% | 15.1% | 7.95% | 10.7% | 19.6% | 19.4%
35 | O=C(c1ccc(Cl)cc1)c1ccc2ccccc2c1 | -5.3% | -8.6% | 5.35% | -3.4% | 7.8% | 4.1%
36 | O=C1CN(c2cccc(Cl)c2)C(=O)CN1NCNN1CC(=O)N(c2cccc(Cl)c2)CC1=O | -12.8% | -0.1% | 3.9% | 6.65% | -6.8% | 2.75%
37 | C[Si](C)(C)CCCO | 0.25% | 17.8% | 3.3% | 6.9% | 9.25% | 10%
38 | C=CC/C=C/CCC | 34.6% | -2.7% | -7.85% | -21.8% | -2.4% | -9.7%
39 | Nc1cc(N)nc(S(=O)O)n1 | 18.9% | 2.85% | 16.1% | 10.7% | 19.8% | 35.9%
40 | CCCCCC(=O)Nc1ccccc1 | 4.95% | -6.3% | 1.7% | -29.4% | -10.9% | -3.25%
41 | Cc1nc2ccccc2c(=O)n1/N=C\c1ccc2c(c1)CCC2 | -1.7% | -5.5% | 15.8% | 18.2% | 23% | 29.1%

Source: PubChem BioAssay (NCI)
